# Experimental data as given in PubChem BioAssay (NCI).
# The panel holds about 83,000 compounds, 20% with a hit somewhere; the sample as a whole holds those more often.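 Activity criterion: percent growth below 10, measured after cells in 96-well plates were exposed to a single compound concentration for 48 hours.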 Unmarked numbers belong to inactive results. Active and inactive are the calls of the source.
# Test system: MDA-MB-468 breast
# Test: NCI-60 one-dose screen, 48 h (100 = growth as untreated, 0 = no growth, -100 = all killed)
# Conditions: 10 µM unless noted
row,SMILES,growth
1,c1ccc(Nc2ncc3c(n2)-c2cccn2CC3)cc1,4.29% (active)
2,Cn1ccnc1C(=O)/C=C/c1ccc(NC(=O)c2ccc(F)cc2)cc1,11.8%
3,CC(=O)Nc1ccc(OC(=O)c2ccccc2O)cc1,117%
4,CO[C@H]1C[C@@H]2CC[C@@H](C)[C@@](O)(O2)C(=O)C(=O)N2CCCC[C@H]2C(=O)O[C@H]([C@H](C)C[C@@H]2CC[C@@H](O)[C@H](OC)C2)CC(=O)[C@H](C)/C=C(\C)[C@@H](O)[C@@H](OC)C(=O)[C@H](C)C[C@H](C)\C=C/C=C/C=C/1C,1.57% (active)
5,C=C(C)[C@@H]1CC[C@]2(C(=O)O)CC[C@]3(C)[C@H](CC[C@@H]4[C@@]5(C)C[C@@H](CC#Cc6ccc(C(C)=O)s6)[C@H](O)C(C)(C)[C@@H]5CC[C@]43C)[C@@H]12,63.4%
6,CC(=O)N(N=Nc1ccccc1)c1cccc2ccccc12,84.7%
7,OCCN1CCN(CCCN2c3ccccc3Sc3ccc(C(F)(F)F)cc32)CC1,-47.1% (active)
8,Cc1cc(C(C)(C)CC(C)(C)C)ccc1OCCOCC[N+](C)(C)Cc1ccccc1,-82.5% (active)
9,COc1ccc(N=Nc2cc(OC)c(OC)c(OC)c2)cc1,80.9%
10,O=S(=O)(NCCNc1cc(-c2cn(-c3ccccc3)nc2-c2ccccc2)ccn1)c1ccc(F)cc1,58%
11,C#CCOc1ccc2ncnc(Nc3ccc(NC(=O)CCl)cc3)c2c1,-57.7% (active)
12,CCOC(=O)C(CCC#N)(CCC#N)C(=O)OCC,99.9%
13,Cc1ccc(S(=O)(=O)Nn2c3c(cc(-c4nc5ccccc5s4)c2=O)CCCCCC3)cc1,110%
14,Cc1nc2ccccc2c(/C=C/c2ccc(F)cc2)c1C(N)=O,107%
15,O=C(CCCCC(=O)Nc1ccc2c(c1)/C(=C/c1ccc[nH]1)C(=O)N2)NO,49%
16,Nc1ccc(C(OC(=O)c2cc3ccccc3c(Cc3c(O)c(C(=O)OC(c4ccc(N)cc4)(c4ccc(N)cc4)c4ccc(N)cc4)cc4ccccc34)c2O)(c2ccc(N)cc2)c2ccc(N)cc2)cc1,-23% (active)

row,SMILES,growth
1,Nc1cccc(-c2nc3sccn3c2-c2ccnc(NCCCNS(=O)(=O)c3ccc(C(F)(F)F)cc3)n2)c1,0.59% (active)
2,COC(=O)[C@]12CC[C@@H](C)[C@H](C)[C@@H]1C1=CC[C@@H]3[C@@]4(C)C(C=O)=C[C@@](C)(COC(=O)c5ccco5)[C@@H]4[C@H](O)C[C@@]3(C)[C@]1(C)CC2,-12.1% (active)
3,C/C(=N\NC(=O)Nc1ccccc1)c1nnn(-c2ccc([N+](=O)[O-])cc2)c1C,104%
4,NC(=S)N/N=C(/CCN1CCCC1)CC(C1=C(O)C2=CCCCC2OC1=O)c1ccccc1 (configuration not stated),17.9%
5,COc1cc(N2C(=O)[C@H](Cl)C2c2ccc(SC)cc2)cc(OC)c1OC (some centres not stated),-9.26% (active)
6,Cc1ccc(Cc2cnc(NC(=O)/C(C#N)=C/c3ccc(-c4ccc(Cl)cc4)o3)s2)cc1,83.1%
7,COC(=O)/C(CCC=C(C)C)=C1\[C@@H](OC(C)=O)C[C@@]2(C)[C@H]1C[C@@H](O)[C@H]1[C@@]3(C)CC[C@H](NCCN)[C@@H](C)[C@@H]3CC[C@@]12C,58.6%
8,CN1CCN(CC(=O)Nc2ccc3ncnc(Nc4ccc(Oc5cccc(C(F)(F)F)c5)c(Cl)c4)c3c2)CC1,-61.3% (active)
9,CC(=O)C1C(=O)C(=O)N(c2cccc([N+](=O)[O-])c2)C1=O (configuration not stated),102%
10,COc1ccc(C2=NN(C(C)=O)C(c3c(C)nn(-c4ccccc4)c3N3CCOCC3)C2)cc1 (configuration not stated),92.6%
11,CCc1cccc(CC)c1NC(=O)c1sc2nc3c(cc2c1N)CCCC3,79.3%
12,O=c1oc2cc(OS(=O)(=O)C3CC3)ccc2c2c1CCCCCC2,39%
13,O=[N+]([O-])CC(c1ccccc1F)c1c[nH]c2ccccc12 (configuration not stated),44%
14,COc1cc(-c2ccc(-[n+]3nc(-c4ccc([N+](=O)[O-])cc4)nn3-c3ccc([N+](=O)[O-])cc3)c(OC)c2)ccc1-[n+]1nc(-c2ccc([N+](=O)[O-])cc2)nn1-c1ccc([N+](=O)[O-])cc1,-62.2% (active)
15,CCCCCC#CC(=O)O,108%
16,Cc1ccc(C(=O)Nc2ccc(CN3CCN(C)CC3)c(C(F)(F)F)c2)cc1C#Cc1cnc(N)cc1C#N,-63.8% (active)
